The values that follow come from PubChem BioAssay (NCATS).

Results filed as inconclusive are left out. The source made the active and inactive calls. Calls follow the shape of the dose curve; as a rule, active = well fitted inhibition curve with a large enough effect; inconclusive = small, poorly fitted or top-dose-only effect; inactive = flat fitted curve, though single readings scatter.

Common to all, as to test: qHTS profiling for inhibitors of Plasmodium falciparum proliferation (AID 504749); also: nearly all actives have a fitted effect of over 60% in size
Common to all, as to conditions: P. falciparum in erythrocytes, SYBR Green DNA, 72 h; series mostly up to 28.7 µM

One assay has as its system CP238. In short, it runs like this: (§1)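 P. falciparum-infected erythrocytes (0.3% parasitemia, 2.5% hematocrit final) were exposed to compounds for 72 h at 37 C in 5% CO2, then lysed with SYBR Green buffer overnight at room temperature; parasite DNA fluorescence was normalized to artemisinin and DMSO controls.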
The next assay has as its system CP247. In short, it runs like this: as §1
The subject of another assay is CP250. In short, it runs like this: as §1
Another assay relates to CP252. The procedure, abridged: as §1
For the next assay, the system named is CP256. The procedure, abridged: as §1
The next assay deals with CP260. In short, it runs like this:
as §1

The test system of the next assay is CP262. In short, it runs like this: as §1
For another assay, the system named is CP265. In short, it runs like this: as §1
For a further assay, the system named is CP266. In short, it runs like this:
as §1

Another assay deals with CP268. The procedure, abridged:
as §1
Potency is read from the fitted curve at half-maximal effect.

`CCCCNc1cc(C(=O)O)cc(S(N)(=O)=O)c1Oc1ccccc1`: the Potency result with CP238, with CP247, in the assay on CP250, with CP252, with CP256 and in the assay with CP260 was “inactive” throughout. In addition, the Potency entry in the assay on CP262, with CP265 and in the assay with CP268 was “inactive” throughout. Also, the result in the assay with CP266 was inactive.

Regarding `Clc1cccc(Cl)c1NC1=NCCN1`, the Potency entry in the assay with CP238, with CP247, with CP250, in the assay on CP252, in the assay on CP256 and with CP260 was “inactive” throughout. Also, the Potency entry in the assay on CP262, in the assay on CP265 and with CP268 was “inactive” throughout. Further, in the assay with CP266, the molecule was classed as inactive.

As for `Cc1[nH]c(=O)c(C#N)cc1-c1ccc2nccn2c1`, the Potency result in the assay on CP238, in the assay on CP247, in the assay with CP250, in the assay on CP252, in the assay on CP256 and in the assay on CP260 was “inactive” throughout. For the same molecule, the Potency result in the assay with CP262, in the assay on CP265 and in the assay with CP268 was “inactive” each time. Besides, the result in the assay with CP266 was inactive.

As for `CC(C)C[C@H](NC(=O)[C@@H](O)[C@H](N)Cc1ccccc1)C(=O)O`, the Potency in the assay with CP238 was 12.6 µM (active); with CP247, 6.31 µM (active); with CP250, 10 µM (active); with CP252, 6.31 µM (active); in the assay with CP256 it was 5.62 µM (active); with CP260 it was 4.47 µM (active). In addition, the Potency is 11.2 µM (active) in the assay on CP265 and 13.5 µM (active) in the assay on CP268. In addition, in the assay with CP262, the Potency result was “inactive”.

In the case of `NC(=O)c1cnccn1`, the Potency entry in the assay with CP238, with CP247, in the assay on CP250, in the assay with CP252, in the assay with CP256 and with CP260 was “inactive” in each case. For the same molecule, the Potency result in the assay with CP262, in the assay with CP265 and in the assay with CP268 was “inactive” throughout. Further, in the assay on CP266, the molecule was classed as inactive.

With `NCCCC(N)(C(=O)O)C(F)F` (centres undefined), the Potency entry with CP238, with CP247, in the assay on CP250, in the assay on CP252, with CP256 and in the assay with CP260 was “inactive” throughout. The Potency result in the assay with CP262, in the assay on CP265 and in the assay on CP268 was “inactive” each time. In addition, the outcome in the assay with CP266 was inactive.

With `CC(C[N+](C)(C)C)OC(N)=O` (centres undefined), the Potency entry in the assay on CP238, with CP247, in the assay with CP250, in the assay with CP252, with CP256 and with CP260 was “inactive” each time. Also, the Potency entry in the assay on CP262, in the assay with CP265 and with CP268 was “inactive” each time. Further, the outcome in the assay with CP266 was inactive.

Regarding `CC(=O)Oc1ccccc1C(=O)O`, the Potency entry in the assay on CP238, with CP247, in the assay on CP250, in the assay on CP252, in the assay on CP256 and in the assay on CP260 was “inactive” in each case. Besides, the Potency entry in the assay on CP262, in the assay with CP265 and with CP268 was “inactive” each time. Also, the molecule was called inactive with CP266.

As for `Oc1ccc(C2CNCCc3c2cc(O)c(O)c3Cl)cc1` (centres undefined), the Potency entry in the assay on CP238, with CP247, in the assay with CP250, in the assay with CP252, with CP256 and with CP260 was “inactive” in each case. The Potency result with CP262, in the assay on CP265 and in the assay on CP268 was “inactive” in each case. The result in the assay with CP266 was inactive.

As for `CNC[C@H](O)c1cccc(O)c1`, the Potency entry in the assay with CP238, with CP247, in the assay with CP250, with CP252, in the assay on CP256 and in the assay on CP260 was “inactive” each time. In addition, the Potency result with CP262, with CP265 and with CP268 was “inactive” each time. In addition, the outcome in the assay with CP266 was inactive.

Turning to `CC(c1cc2ccccc2s1)N(O)C(N)=O` (centres undefined), the Potency entry with CP238, in the assay with CP247, with CP250, in the assay on CP252, with CP256 and in the assay with CP260 was “inactive” throughout. Moreover, the Potency result in the assay with CP262, in the assay on CP265 and with CP268 was “inactive” each time. Moreover, the outcome in the assay with CP266 was inactive.

With `Nc1nc2c(ncn2COCCO)c(=O)[nH]1`, the Potency result in the assay on CP238, in the assay with CP247, in the assay with CP250, with CP252, in the assay on CP256 and in the assay with CP260 was “inactive” each time. Besides, the Potency result in the assay on CP262, in the assay with CP265 and in the assay on CP268 was “inactive” in each case. In the assay with CP266, the molecule was classed as inactive.

Turning to `NS(=O)(=O)c1cc2c(cc1Cl)NC=NS2(=O)=O`, the Potency result in the assay on CP238, in the assay with CP247, in the assay with CP250, in the assay on CP252, in the assay with CP256 and in the assay on CP260 was “inactive” throughout. Besides, the Potency entry in the assay on CP262, with CP265 and in the assay on CP268 was “inactive” each time. For the same molecule, the result with CP266 was inactive.

Turning to `O=C1CCC(N2C(=O)c3ccccc3C2=O)C(=O)N1` (centres undefined), the Potency entry in the assay with CP238, in the assay with CP247, in the assay with CP250, in the assay on CP252, in the assay with CP256 and with CP260 was “inactive” throughout. In addition, the Potency entry in the assay on CP262, in the assay with CP265 and with CP268 was “inactive” throughout. Besides, the outcome in the assay on CP266 was inactive.

In the case of `O=NN(CCCl)C(=O)NCCCl`, the Potency entry in the assay on CP238, in the assay on CP247, with CP250, in the assay with CP252, with CP256 and in the assay on CP260 was “inactive” in each case. For the same molecule, the Potency result in the assay with CP262, with CP265 and in the assay with CP268 was “inactive” in each case. In addition, the result in the assay on CP266 was inactive.

On to `N=c1nc(N2CCCCC2)cc(N)n1O`, for which the Potency entry with CP238, with CP247, in the assay on CP250, in the assay with CP252, in the assay on CP256 and in the assay with CP260 was “inactive” throughout. For the same molecule, the Potency result in the assay with CP262, with CP265 and in the assay with CP268 was “inactive” in each case. For the same molecule, the molecule was classed as inactive with CP266.

For `Nc1nc2ccc(OC(F)(F)F)cc2s1`, the Potency entry with CP238, in the assay on CP247, in the assay on CP250, with CP252, in the assay on CP256 and in the assay with CP260 was “inactive” in each case. Besides, the Potency entry in the assay on CP262, in the assay with CP265 and with CP268 was “inactive” in each case. For the same molecule, the call in the assay on CP266 was inactive.

Take `NC[C@H](O)c1ccc(O)c(O)c1`: the Potency entry in the assay with CP238, in the assay with CP247, in the assay on CP250, with CP252, in the assay with CP256 and in the assay with CP260 was “inactive” throughout. Besides, the Potency entry in the assay with CP262, with CP265 and in the assay with CP268 was “inactive” throughout. Moreover, the molecule was called inactive in the assay with CP266.

Consider `Cc1cn[nH]c1`, for which the Potency result in the assay with CP238, in the assay with CP247, in the assay with CP250, in the assay with CP252, with CP256 and with CP260 was “inactive” in each case. Besides, the Potency result in the assay on CP262, in the assay on CP265 and in the assay with CP268 was “inactive” in each case. In the assay with CP266, the call was inactive.
